{"source": "paper PMC12431657", "about": "“Discovery and mechanistic insights of dibenzoylmethane as a broad spectrum inhibitor of coronavirus” (PLOS Pathogens, 2025)", "tested_on": "HCoV-229E", "parameters": "species or system Huh-7; HTS, protection from HCoV-229E induced cell death, luminescent cell viability (CellCounting-Lite 2.0), inhibition rate", "note": "Read-outs that look alike come from different tables or passages of the source. The whole screen tested about 3,300 compounds, of which about 95 (3%) showed an effect of 50% or more. For the sample, strong results were picked, then their nearest neighbours and some compounds at random."}
{"smiles": "C[C@]12CC[C@@H](O)C[C@H]1CC[C@@H]1[C@@H]2CC[C@]2(C)C(=O)CC[C@@H]12", "note": "[Etiocholanolone]", "values": [{"measurement": "229E Inhibition rate", "setting": "24 h, 10 µM; inhibitor", "result": 13.1, "unit": "%"}]}
{"smiles": "C[C@]12CC[C@@H](O)C[C@@H]1CC[C@@H]1[C@@H]2CC[C@]2(C)C(=O)CC[C@@H]12", "note": "[Androsterone]", "values": [{"measurement": "229E Inhibition rate", "setting": "24 h, 10 µM; inhibitor", "result": 52.3, "unit": "%"}]}
{"smiles": "C[C@]12CC[C@H](O)C[C@@H]1CC[C@@H]1[C@@H]2CC[C@]2(C)C(=O)CC[C@@H]12", "note": "[Epiandrosterone]", "values": [{"measurement": "229E Inhibition rate", "setting": "24 h, 10 µM; inhibitor", "result": 29.3, "unit": "%"}]}
{"smiles": "COc1cc2cc(c1Cl)N(C)C(=O)C[C@H](OC(=O)C(C)C)[C@]1(C)O[C@@H]1[C@H](C)[C@@H]1C[C@@](O)(NC(=O)O1)[C@H](OC)/C=C/C=C(\\C)C2", "note": "[Ansamitocin P-3]", "values": [{"measurement": "229E Inhibition rate", "setting": "24 h, 10 µM; inhibitor", "result": 22.8, "unit": "%"}]}
{"smiles": "CN(C)NC(=O)CCC(=O)O", "note": "[Daminozide]", "values": [{"measurement": "229E Inhibition rate", "setting": "24 h, 10 µM; inhibitor", "result": 12.3, "unit": "%"}]}
{"smiles": "NC(=O)Cc1ccccc1", "note": "[2-Phenylacetamide]", "values": [{"measurement": "229E Inhibition rate", "setting": "24 h, 10 µM; inhibitor", "result": 20.1, "unit": "%"}]}
{"smiles": "NC(=O)NCCCC[C@H](N)C(=O)O", "note": "[L-Homocitrulline]", "values": [{"measurement": "229E Inhibition rate", "setting": "24 h, 10 µM; inhibitor", "result": 20.7}]}
{"smiles": "CC(C)(C)[C@]1(O)C[C@@H]2OC(=O)C[C@@]23C(=O)O[C@@H]2OC(=O)[C@H](O)[C@]213", "note": "[Bilobalide]", "values": [{"measurement": "229E Inhibition rate", "setting": "24 h, 10 µM; inhibitor", "result": 54.8, "unit": "%"}]}
{"smiles": "C/C=C/C#CC#C/C=C/c1ccco1", "note": "[Atractylodin]", "values": [{"measurement": "229E Inhibition rate", "setting": "24 h, 10 µM; inhibitor", "result": 10.3, "unit": "%"}]}
{"smiles": "C[C@@H]1CC[C@@]2(OC1)O[C@H]1[C@@H](O)[C@H]3[C@@H]4CC[C@H]5C[C@@H](O[C@@H]6O[C@H](CO)[C@H](O[C@@H]7O[C@H](CO)[C@@H](O)[C@H](O[C@@H]8OC[C@@H](O)[C@H](O)[C@H]8O)[C@H]7O[C@@H]7O[C@H](CO)[C@H](O)[C@H](O[C@@H]8O[C@H](CO)[C@@H](O)[C@H](O)[C@H]8O)[C@H]7O)[C@H](O)[C@H]6O)[C@H](O)C[C@]5(C)[C@H]4CC[C@]3(C)[C@H]1[C@@H]2C", "note": "[Digitonin]", "values": [{"measurement": "229E Inhibition rate", "setting": "24 h post infection, 1 h compound pre-incubation; 10 µM; inhibitor", "result": 13.7, "unit": "%"}]}
{"smiles": "CCN1C[C@]2(C)CC[C@H](OC)[C@@]34C1[C@]1(OCO[C@@]15C[C@H](OC)[C@H]1C[C@]3(O)[C@@H]5[C@H]1OC)[C@@H](OC(C)=O)[C@H]24", "note": "[Deltaline]", "values": [{"measurement": "229E Inhibition rate", "setting": "24 h, 10 µM; inhibitor", "result": 2.6, "unit": "%"}]}
{"smiles": "CN1Cc2c(ccc3c2OCO3)[C@@H]2[C@H]1c1cc3c(cc1C[C@@H]2O)OCO3", "note": "[Chelidonine]", "values": [{"measurement": "229E Inhibition rate", "setting": "24 h, 10 µM; inhibitor", "result": 12.4, "unit": "%"}]}
{"smiles": "CO[C@H]1C[C@H](O[C@H]2CC[C@]3(C)[C@H]4CC[C@]5(C)[C@@H](C6=CC(=O)OC6)CC[C@]5(O)[C@@H]4CC[C@]3(O)C2)O[C@H](C)[C@H]1O[C@@H]1O[C@H](CO)[C@@H](O)[C@H](O)[C@H]1O", "note": "[Periplocin]", "values": [{"measurement": "229E Inhibition rate", "setting": "24 h, 10 µM; inhibitor", "result": 25}]}
{"smiles": "C[C@H]1O[C@@H](O[C@H]2CC[C@@]3(C)[C@H](CC[C@@H]4[C@@H]3C[C@@H](O)[C@]3(C)[C@@H](C5=CC(=O)OC5)CC[C@]43O)C2)C[C@H](O)[C@@H]1O[C@H]1C[C@H](O)[C@H](O[C@H]2C[C@H](O)[C@H](O[C@@H]3O[C@H](CO)[C@@H](O)[C@H](O)[C@H]3O)[C@@H](C)O2)[C@@H](C)O1", "note": "[Deslanoside]", "values": [{"measurement": "229E Inhibition rate", "setting": "24 h, 10 µM; inhibitor", "result": 55.1}]}
{"smiles": "CO[C@@H]1C[C@H](O[C@H]2CC[C@@]3(C)[C@H](CC[C@@]45O[C@@]46CC[C@H](C4=CC(=O)OC4)[C@@]6(C)CC[C@H]35)C2)O[C@H](C)[C@@H]1O", "note": "[Adynerin]", "values": [{"measurement": "229E Inhibition rate", "setting": "24 h, 10 µM; inhibitor", "result": 9.5, "unit": "%"}]}
{"smiles": "CC(C)=CCCC1=CC(=O)c2c(O)ccc(O)c2C1=O", "note": "[Deoxyshikonin]", "values": [{"measurement": "229E Inhibition rate", "setting": "24 h, 10 µM; inhibitor", "result": 9.8, "unit": "%"}]}
{"smiles": "CC1(C)[C@H]2O[C@H]2[C@H]2[C@](C)(O)[C@@H]3CC[C@@H]4[C@@H](O)[C@@]3(C[C@@H](O)[C@@]21O)C[C@@]4(C)O", "note": "[Rhodojaponin III]", "values": [{"measurement": "229E Inhibition rate", "setting": "24 h, 10 µM; inhibitor", "result": 46.8, "unit": "%"}]}
{"smiles": "CC(C)[C@@H]1NC(=O)[C@H](C)OC(=O)[C@@H](C(C)C)NC(=O)[C@@H](C(C)C)OC(=O)[C@H](C(C)C)NC(=O)[C@H](C)OC(=O)[C@@H](C(C)C)NC(=O)[C@@H](C(C)C)OC(=O)[C@H](C(C)C)NC(=O)[C@H](C)OC(=O)[C@@H](C(C)C)NC(=O)[C@@H](C(C)C)OC1=O", "note": "[Valinomycin]", "values": [{"measurement": "229E Inhibition rate", "setting": "24 h, 10 µM; inhibitor", "result": 90.8, "unit": "%"}]}
{"smiles": "COC1=CC(=O)O[C@@H](/C=C/c2ccccc2)C1", "note": "[(+)-Kavain]", "values": [{"measurement": "229E Inhibition rate", "setting": "24 h, 10 µM, inhibitor", "result": 9.8, "unit": "%"}]}
{"smiles": "COC(=O)[C@]12OC[C@]34[C@H]([C@@H](O)[C@@H]1O)[C@@]1(C)CC(=O)C(O)=C(C)[C@@H]1C[C@H]3OC(=O)[C@H](OC(=O)/C=C(\\C)C(C)(C)OC(C)=O)[C@@H]24", "note": "[Bruceantinol]", "values": [{"measurement": "229E Inhibition rate", "setting": "24 h, 10 µM; inhibitor", "result": 0, "unit": "%"}]}
